{
  "source": "the supplement of paper PMC3334620",
  "note": "Over roughly 33,000 sequences, “E-score (-0.5 to 0.5)” has its median near -0.04; the highest 2% begin near 0.36. This is one part of a sample in which the highest values are shown more often than they occur.",
  "data": [
    {"target": "T1, Hmlalpha2 (UniProt P0CY09)", "T1 sequence": "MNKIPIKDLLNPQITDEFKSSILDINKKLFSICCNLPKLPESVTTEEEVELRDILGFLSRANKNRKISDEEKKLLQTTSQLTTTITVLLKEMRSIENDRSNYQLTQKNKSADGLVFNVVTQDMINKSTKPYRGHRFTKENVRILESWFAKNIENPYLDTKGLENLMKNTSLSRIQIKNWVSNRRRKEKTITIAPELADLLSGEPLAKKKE", "experiment": "PBM E-score (8-mer binding enrichment) (E-score (-0.5 to 0.5)); higher = stronger / more preferred TF binding", "conditions": "protein concentration: 200 nM; construct: GST-full length", "summary_of_the_method": "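Using PURExpress in vitro transcription/translation, GST-tagged yeast transcription factors were made in full-length or DNA-binding-domain form. These were applied at about 100-200 nM to double-stranded universal all-10-mer Agilent arrays, and bound protein was detected with fluorescent anti-GST. Scans were normalised with masliner before the Universal PBM Analysis Suite assigned E-scores to ungapped eight-base words pooled with their reverse complements.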", "values": [
      {"sequence": "CAAAACAG", "PBM E-score": 0.124},
      {"sequence": "AAAGGCTC", "PBM E-score": -0.223},
      {"sequence": "CAACATAC", "PBM E-score": 0.303},
      {"sequence": "ATTAAGTC", "PBM E-score": 0.189},
      {"sequence": "CGAATTCA", "PBM E-score": -0.0293},
      {"sequence": "AGTACAGG", "PBM E-score": 0.134},
      {"sequence": "CCACTAGC", "PBM E-score": -0.111},
      {"sequence": "CATCTGAG", "PBM E-score": -0.137},
      {"sequence": "TAATGTAA", "PBM E-score": 0.431},
      {"sequence": "GTGTTTTA", "PBM E-score": 0.355},
      {"sequence": "CGTCGAAC", "PBM E-score": 0.0323},
      {"sequence": "ATAAGCAG", "PBM E-score": -0.00191},
      {"sequence": "ACATGCGT", "PBM E-score": 0.399},
      {"sequence": "ATCACACC", "PBM E-score": -0.0635},
      {"sequence": "CATGTTGC", "PBM E-score": 0.334},
      {"sequence": "CGCAATGA", "PBM E-score": 0.0708},
      {"sequence": "TACAAGGA", "PBM E-score": 0.291},
      {"sequence": "ACGTAATG", "PBM E-score": 0.408},
      {"sequence": "ACACGCTC", "PBM E-score": 0.399},
      {"sequence": "GTGTACTA", "PBM E-score": 0.311},
      {"sequence": "CTCGTCAC", "PBM E-score": -0.0377},
      {"sequence": "AACACATG", "PBM E-score": 0.363},
      {"sequence": "AGTCTGCG", "PBM E-score": -0.0616},
      {"sequence": "ATCGTGTC", "PBM E-score": 0.358},
      {"sequence": "GACATATA", "PBM E-score": 0.163},
      {"sequence": "GCATTGAC", "PBM E-score": 0.0683},
      {"sequence": "CGAGAAAG", "PBM E-score": -0.0529},
      {"sequence": "CACAGATC", "PBM E-score": -0.0314},
      {"sequence": "CATGTAGG", "PBM E-score": 0.407},
      {"sequence": "AGTGTTAT", "PBM E-score": 0.269},
      {"sequence": "AGAACGAC", "PBM E-score": -0.0288},
      {"sequence": "AAACGTGT", "PBM E-score": 0.375},
      {"sequence": "AACAGGTG", "PBM E-score": 0.184},
      {"sequence": "GACTACTC", "PBM E-score": -0.0288},
      {"sequence": "AACATGAG", "PBM E-score": 0.379},
      {"sequence": "TAACATGA", "PBM E-score": 0.462},
      {"sequence": "GTCAAGTA", "PBM E-score": 0.201},
      {"sequence": "CCATGATC", "PBM E-score": -0.128},
      {"sequence": "AGGTAAAA", "PBM E-score": 0.16},
      {"sequence": "ATGGTCGA", "PBM E-score": -0.0159},
      {"sequence": "GAGGAAGC", "PBM E-score": -0.231},
      {"sequence": "CATAACAA", "PBM E-score": 0.323},
      {"sequence": "ACACGTTA", "PBM E-score": 0.408},
      {"sequence": "AGTAAAAA", "PBM E-score": 0.196},
      {"sequence": "AAAATACA", "PBM E-score": 0.334},
      {"sequence": "GTATTATA", "PBM E-score": 0.318},
      {"sequence": "ACGTTGCG", "PBM E-score": 0.0728},
      {"sequence": "CTATTACA", "PBM E-score": 0.442},
      {"sequence": "GTAATGTA", "PBM E-score": 0.413},
      {"sequence": "AACATAAT", "PBM E-score": 0.287},
      {"sequence": "ATCAAGTG", "PBM E-score": -0.0416},
      {"sequence": "ATTGTAAA", "PBM E-score": 0.374},
      {"sequence": "GCTAACAA", "PBM E-score": 0.164},
      {"sequence": "TAACATAA", "PBM E-score": 0.422},
      {"sequence": "ATGTAACA", "PBM E-score": 0.454},
      {"sequence": "ATGTATAG", "PBM E-score": 0.362},
      {"sequence": "AATTACGT", "PBM E-score": 0.382},
      {"sequence": "AAACACAG", "PBM E-score": 0.318},
      {"sequence": "GTGTTGCA", "PBM E-score": 0.187},
      {"sequence": "TCTTGTCA", "PBM E-score": 0.219},
      {"sequence": "ACTCTCCT", "PBM E-score": -0.223},
      {"sequence": "ACACATGT", "PBM E-score": 0.394},
      {"sequence": "CTTCTGCA", "PBM E-score": -0.0586},
      {"sequence": "GTATAACA", "PBM E-score": 0.378},
      {"sequence": "GATAACAC", "PBM E-score": 0.39},
      {"sequence": "GACACGGC", "PBM E-score": 0.223},
      {"sequence": "CCTGCGGC", "PBM E-score": -0.341},
      {"sequence": "GATAAGTA", "PBM E-score": 0.0843},
      {"sequence": "GGCATGGA", "PBM E-score": -0.113},
      {"sequence": "CGTGCCTC", "PBM E-score": -0.119},
      {"sequence": "AACATGTA", "PBM E-score": 0.484},
      {"sequence": "CCGTGTTC", "PBM E-score": 0.328},
      {"sequence": "AATAAGCC", "PBM E-score": -0.212},
      {"sequence": "AATACAAT", "PBM E-score": 0.249},
      {"sequence": "CTTGACTC", "PBM E-score": -0.216},
      {"sequence": "AAGAACTG", "PBM E-score": -0.178},
      {"sequence": "ACAGTAAG", "PBM E-score": 0.064},
      {"sequence": "ACATACAT", "PBM E-score": 0.421},
      {"sequence": "CAATATTA", "PBM E-score": 0.213},
      {"sequence": "ATATACAT", "PBM E-score": 0.435},
      {"sequence": "GAGTAGAC", "PBM E-score": -0.0398},
      {"sequence": "CAGCAGCG", "PBM E-score": 0.0849},
      {"sequence": "CCTAGGAA", "PBM E-score": -0.125},
      {"sequence": "CGACTGAC", "PBM E-score": -0.137},
      {"sequence": "AGTGTTAG", "PBM E-score": 0.0767},
      {"sequence": "CATGTGTA", "PBM E-score": 0.427},
      {"sequence": "ACACAACT", "PBM E-score": 0.317},
      {"sequence": "ACATGCGC", "PBM E-score": 0.308},
      {"sequence": "GCTCTCCC", "PBM E-score": -0.266},
      {"sequence": "CATGAGGC", "PBM E-score": -0.166},
      {"sequence": "CCTCTCAC", "PBM E-score": -0.127},
      {"sequence": "AAATACAC", "PBM E-score": 0.431},
      {"sequence": "CCACGATC", "PBM E-score": 0.172},
      {"sequence": "AAACGACA", "PBM E-score": 0.235},
      {"sequence": "CCCTGGGC", "PBM E-score": -0.302},
      {"sequence": "CCTGGACC", "PBM E-score": -0.0273},
      {"sequence": "CTCTGCAA", "PBM E-score": -0.0611},
      {"sequence": "ACAACAGG", "PBM E-score": 0.155},
      {"sequence": "AGACTCGA", "PBM E-score": -0.211},
      {"sequence": "TACATGAA", "PBM E-score": 0.45},
      {"sequence": "GCGTAACA", "PBM E-score": 0.29},
      {"sequence": "AGTACAAA", "PBM E-score": 0.161},
      {"sequence": "CCGGACGA", "PBM E-score": -0.0406},
      {"sequence": "CCAGTAGG", "PBM E-score": -0.239},
      {"sequence": "ATTGTGTC", "PBM E-score": 0.233},
      {"sequence": "ACATGTTC", "PBM E-score": 0.371},
      {"sequence": "CTGTGTTC", "PBM E-score": 0.304},
      {"sequence": "CCAACATA", "PBM E-score": 0.314},
      {"sequence": "GGAGGCTA", "PBM E-score": -0.325},
      {"sequence": "AGTGCAAT", "PBM E-score": 0.00712},
      {"sequence": "GAAAATTC", "PBM E-score": -0.0326},
      {"sequence": "AGAAAGCG", "PBM E-score": -0.00586},
      {"sequence": "AATAACAG", "PBM E-score": 0.307},
      {"sequence": "CGTGCAAA", "PBM E-score": 0.172},
      {"sequence": "GTATCCTA", "PBM E-score": 0.0388},
      {"sequence": "GAGTATAA", "PBM E-score": 0.169},
      {"sequence": "GCCGCGGC", "PBM E-score": -0.242},
      {"sequence": "GTTACTGA", "PBM E-score": 0.171},
      {"sequence": "GTTTTTAA", "PBM E-score": 0.279},
      {"sequence": "GACACGTA", "PBM E-score": 0.293},
      {"sequence": "CTCTGACA", "PBM E-score": 0.132},
      {"sequence": "AGGTAATA", "PBM E-score": 0.139},
      {"sequence": "ACTACAAG", "PBM E-score": 0.267}
    ]}
  ]
}
